The full data set covers some 7,900 targets. This sample favours those with a hit. About 0.6% of all pairs of compound and target were hits. A number with no mark means an inactive call.
Columns and labels:
Test in all cases: log2 fold change, soluble protein after heating vs DMSO (PISA); higher = thermal stabilisation; K562 cells, 10 uM, 30 min; active = over 0.2 and 3.5 SD of the protein, either way, in both replicates (recomputed)
IRAK-1-4 Inhibitor I = compound: C1COCCN1CCN2C3=CC=CC=C3N=C2NC(=O)C4=CC(=CC=C4)[N+](=O)[O-] [IRAK-1-4 Inhibitor I]
Summary of the method: (§1)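 K562 cells at 2×10^6 cells/mL were treated with 10 μM compound for 30 min. Aliquots were heated for 3 min across 48°C-58°C, pooled, and extracted in PBS with 0.5% NP-40 at 4°C; soluble protein was the supernatant after 21,000xg for 90 min. Soluble protein was quantified by TMTpro 16plex LC-MS/MS with channel sums equalised, and reported as log2 fold change in thermal stability against DMSO controls, with values from duplicates.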

ibrutinib = compound: C=CC(=O)N1CCC[C@@H](n2nc(-c3ccc(Oc4ccccc4)cc3)c3c(N)ncnc32)C1 [ibrutinib]
Summary of the method: as §1

[1] = compound: CC(=O)c1cnc2ccc(-c3cc(Cl)c(O)c(Cl)c3)nc2c1N[C@H]1CC[C@H](CN(C)C)CC1
Summary of the method: as §1

ralimetinib = compound: CC(C)(C)Cn1c(N)nc2ccc(-c3[nH]c(C(C)(C)C)nc3-c3ccc(F)cc3)nc21 [ralimetinib]
Summary of the method: as §1

[2] = compound: CC(C)(O)CC(=O)NCCn1ccc2ncnc(Nc3ccc(Oc4cccc(C(F)(F)F)c4)c(Cl)c3)c21
Summary of the method: as §1

[3] = compound: CC(C)C1=C2N=C(C=C(N2N=C1)NCC3=CC=CC=C3)NCCCCCCN
Summary of the method: as §1

[4] = compound: CC(C)C[C@@H](C=O)NC(=O)[C@H](CC(C)C)NC(=O)[C@H](CC(C)C)NC(=O)OCc1ccccc1
Summary of the method: as §1

pinometostat = compound: CC(C)N(C[C@H]1O[C@@H](n2cnc3c(N)ncnc32)[C@H](O)[C@@H]1O)[C@H]1C[C@@H](CCc2nc3cc(C(C)(C)C)ccc3[nH]2)C1 [pinometostat]
Summary of the method: as §1

[5] = compound: CC1=C(C(CC(=O)N1)C2=CC=C(C=C2)C(F)(F)F)C(=O)NC3=C(C=C4C(=C3)C=NN4)F
Summary of the method: as §1

[6] = compound: CC1=C(C2=C(C=C1)C(=O)C3=CC=CC=C3N2CCCN)C
Summary of the method: as §1

Chain of UniProt Q12996 (Q12996 whole entry, looked up): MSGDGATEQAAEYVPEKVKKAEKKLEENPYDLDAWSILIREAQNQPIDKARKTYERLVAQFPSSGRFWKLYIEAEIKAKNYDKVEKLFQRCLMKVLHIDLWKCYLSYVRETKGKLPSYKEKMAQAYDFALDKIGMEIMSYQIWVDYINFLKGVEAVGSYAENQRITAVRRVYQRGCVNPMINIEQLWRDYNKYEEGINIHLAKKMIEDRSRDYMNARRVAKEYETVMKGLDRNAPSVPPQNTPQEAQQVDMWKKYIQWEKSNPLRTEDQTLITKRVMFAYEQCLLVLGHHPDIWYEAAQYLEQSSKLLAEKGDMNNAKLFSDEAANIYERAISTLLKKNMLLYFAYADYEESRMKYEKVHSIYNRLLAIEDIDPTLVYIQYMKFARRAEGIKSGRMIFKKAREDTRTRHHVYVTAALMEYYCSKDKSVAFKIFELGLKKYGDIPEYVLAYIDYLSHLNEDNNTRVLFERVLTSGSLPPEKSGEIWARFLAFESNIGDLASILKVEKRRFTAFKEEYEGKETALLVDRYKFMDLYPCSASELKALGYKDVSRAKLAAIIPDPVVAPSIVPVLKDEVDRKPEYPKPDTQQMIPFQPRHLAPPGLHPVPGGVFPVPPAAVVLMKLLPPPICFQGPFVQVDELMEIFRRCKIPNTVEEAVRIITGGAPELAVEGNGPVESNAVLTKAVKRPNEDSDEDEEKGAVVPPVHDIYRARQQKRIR
Chain of UniProt Q9P031 (Q9P031 whole entry, looked up): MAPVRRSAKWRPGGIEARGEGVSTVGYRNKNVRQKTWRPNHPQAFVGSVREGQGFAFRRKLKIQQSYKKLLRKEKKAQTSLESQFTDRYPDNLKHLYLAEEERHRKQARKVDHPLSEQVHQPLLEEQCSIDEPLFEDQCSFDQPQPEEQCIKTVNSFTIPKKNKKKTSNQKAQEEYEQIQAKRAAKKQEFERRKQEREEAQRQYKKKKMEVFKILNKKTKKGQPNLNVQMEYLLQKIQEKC
Chain of UniProt P35790 (P35790 whole entry, looked up): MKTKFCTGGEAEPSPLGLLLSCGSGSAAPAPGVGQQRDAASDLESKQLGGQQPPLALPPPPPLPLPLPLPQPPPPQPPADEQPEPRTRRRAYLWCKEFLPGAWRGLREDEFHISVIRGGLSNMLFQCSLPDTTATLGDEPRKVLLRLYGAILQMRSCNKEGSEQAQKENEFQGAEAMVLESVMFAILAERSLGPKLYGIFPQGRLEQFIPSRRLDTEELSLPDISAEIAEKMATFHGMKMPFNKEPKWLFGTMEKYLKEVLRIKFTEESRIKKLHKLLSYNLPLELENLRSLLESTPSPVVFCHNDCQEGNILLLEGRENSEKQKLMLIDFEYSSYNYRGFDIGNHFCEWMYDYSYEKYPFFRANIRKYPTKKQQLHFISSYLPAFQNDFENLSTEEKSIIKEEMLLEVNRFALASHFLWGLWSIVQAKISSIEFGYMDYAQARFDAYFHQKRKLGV
Chain of UniProt P08962 (P08962 whole entry, looked up): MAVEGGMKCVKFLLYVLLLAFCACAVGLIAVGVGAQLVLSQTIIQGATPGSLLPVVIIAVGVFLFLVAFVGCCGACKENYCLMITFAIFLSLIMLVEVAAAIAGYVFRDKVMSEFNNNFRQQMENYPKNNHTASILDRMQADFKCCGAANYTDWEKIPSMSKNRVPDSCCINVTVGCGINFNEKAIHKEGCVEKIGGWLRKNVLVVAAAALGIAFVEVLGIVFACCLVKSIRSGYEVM
Chain of UniProt O95319 (O95319 whole entry, looked up): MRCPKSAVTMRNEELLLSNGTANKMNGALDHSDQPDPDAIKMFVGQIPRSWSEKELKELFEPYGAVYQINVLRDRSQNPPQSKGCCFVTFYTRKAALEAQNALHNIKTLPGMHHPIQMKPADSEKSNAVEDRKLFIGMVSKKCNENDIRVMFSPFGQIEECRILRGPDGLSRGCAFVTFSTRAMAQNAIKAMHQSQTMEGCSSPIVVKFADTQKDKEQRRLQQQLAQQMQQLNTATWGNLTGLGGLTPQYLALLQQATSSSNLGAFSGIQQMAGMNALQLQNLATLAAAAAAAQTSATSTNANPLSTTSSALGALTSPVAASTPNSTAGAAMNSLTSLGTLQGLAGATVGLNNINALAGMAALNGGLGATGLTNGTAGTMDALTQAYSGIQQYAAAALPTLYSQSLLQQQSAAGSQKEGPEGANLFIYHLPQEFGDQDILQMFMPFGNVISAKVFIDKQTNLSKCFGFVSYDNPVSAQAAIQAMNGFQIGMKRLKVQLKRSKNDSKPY
Chain of UniProt O43405 (O43405 whole entry, looked up): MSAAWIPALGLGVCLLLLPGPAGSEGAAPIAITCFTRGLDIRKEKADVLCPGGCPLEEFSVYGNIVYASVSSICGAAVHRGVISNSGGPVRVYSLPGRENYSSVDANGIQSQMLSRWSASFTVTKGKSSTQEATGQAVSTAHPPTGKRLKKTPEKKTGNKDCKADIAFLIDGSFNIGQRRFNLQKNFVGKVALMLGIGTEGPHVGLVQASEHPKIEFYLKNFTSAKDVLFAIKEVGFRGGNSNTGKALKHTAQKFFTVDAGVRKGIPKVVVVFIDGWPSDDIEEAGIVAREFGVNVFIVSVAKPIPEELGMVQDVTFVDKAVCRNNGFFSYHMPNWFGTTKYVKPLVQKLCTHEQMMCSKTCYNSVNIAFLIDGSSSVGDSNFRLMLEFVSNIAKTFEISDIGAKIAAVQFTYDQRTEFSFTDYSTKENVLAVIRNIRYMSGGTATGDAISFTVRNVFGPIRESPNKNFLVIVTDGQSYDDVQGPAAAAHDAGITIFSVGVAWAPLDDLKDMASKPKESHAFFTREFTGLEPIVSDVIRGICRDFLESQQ
Chain of UniProt P55060 (P55060 whole entry, looked up): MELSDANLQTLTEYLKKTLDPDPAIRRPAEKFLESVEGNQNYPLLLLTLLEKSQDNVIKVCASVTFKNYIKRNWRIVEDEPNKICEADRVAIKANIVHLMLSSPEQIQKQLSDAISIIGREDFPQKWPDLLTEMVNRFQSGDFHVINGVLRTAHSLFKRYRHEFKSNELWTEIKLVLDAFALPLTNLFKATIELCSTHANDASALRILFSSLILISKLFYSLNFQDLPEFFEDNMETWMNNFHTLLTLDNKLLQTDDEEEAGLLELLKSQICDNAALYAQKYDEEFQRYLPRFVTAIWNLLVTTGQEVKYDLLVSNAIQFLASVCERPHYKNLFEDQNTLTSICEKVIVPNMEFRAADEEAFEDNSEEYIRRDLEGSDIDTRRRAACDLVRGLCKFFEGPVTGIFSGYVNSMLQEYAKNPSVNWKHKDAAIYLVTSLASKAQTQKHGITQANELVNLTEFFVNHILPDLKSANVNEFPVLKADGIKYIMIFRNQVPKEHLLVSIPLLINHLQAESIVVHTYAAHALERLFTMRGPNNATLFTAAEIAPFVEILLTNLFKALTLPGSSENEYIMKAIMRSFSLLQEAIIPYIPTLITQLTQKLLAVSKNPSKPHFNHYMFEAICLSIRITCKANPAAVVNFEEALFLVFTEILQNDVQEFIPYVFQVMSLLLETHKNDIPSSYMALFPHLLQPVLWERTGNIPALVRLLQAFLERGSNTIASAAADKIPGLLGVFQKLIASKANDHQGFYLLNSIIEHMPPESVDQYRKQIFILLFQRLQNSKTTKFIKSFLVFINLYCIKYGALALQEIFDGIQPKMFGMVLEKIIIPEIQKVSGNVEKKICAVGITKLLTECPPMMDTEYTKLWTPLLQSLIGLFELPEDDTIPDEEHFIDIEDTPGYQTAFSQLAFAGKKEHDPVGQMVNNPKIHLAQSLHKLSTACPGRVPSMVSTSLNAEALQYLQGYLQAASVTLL
Chain of UniProt Q8NHZ8 (Q8NHZ8 whole entry, looked up): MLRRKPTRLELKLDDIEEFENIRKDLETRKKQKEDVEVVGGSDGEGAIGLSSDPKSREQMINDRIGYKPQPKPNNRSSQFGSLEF
Chain of UniProt O14757 (O14757 whole entry, looked up): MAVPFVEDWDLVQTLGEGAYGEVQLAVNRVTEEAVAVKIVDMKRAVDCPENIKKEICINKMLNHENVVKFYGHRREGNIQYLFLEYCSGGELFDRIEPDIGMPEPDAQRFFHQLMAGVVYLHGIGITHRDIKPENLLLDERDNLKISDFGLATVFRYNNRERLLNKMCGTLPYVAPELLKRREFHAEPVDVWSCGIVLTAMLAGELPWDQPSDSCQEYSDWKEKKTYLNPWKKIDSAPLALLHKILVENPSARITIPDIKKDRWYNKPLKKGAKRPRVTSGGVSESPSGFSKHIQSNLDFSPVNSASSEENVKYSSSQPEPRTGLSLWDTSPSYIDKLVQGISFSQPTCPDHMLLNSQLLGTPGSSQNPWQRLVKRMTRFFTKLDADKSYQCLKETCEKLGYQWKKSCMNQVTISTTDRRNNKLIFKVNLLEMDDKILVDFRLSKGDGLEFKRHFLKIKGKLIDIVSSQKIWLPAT
Chain of UniProt P33240 (P33240 whole entry, looked up): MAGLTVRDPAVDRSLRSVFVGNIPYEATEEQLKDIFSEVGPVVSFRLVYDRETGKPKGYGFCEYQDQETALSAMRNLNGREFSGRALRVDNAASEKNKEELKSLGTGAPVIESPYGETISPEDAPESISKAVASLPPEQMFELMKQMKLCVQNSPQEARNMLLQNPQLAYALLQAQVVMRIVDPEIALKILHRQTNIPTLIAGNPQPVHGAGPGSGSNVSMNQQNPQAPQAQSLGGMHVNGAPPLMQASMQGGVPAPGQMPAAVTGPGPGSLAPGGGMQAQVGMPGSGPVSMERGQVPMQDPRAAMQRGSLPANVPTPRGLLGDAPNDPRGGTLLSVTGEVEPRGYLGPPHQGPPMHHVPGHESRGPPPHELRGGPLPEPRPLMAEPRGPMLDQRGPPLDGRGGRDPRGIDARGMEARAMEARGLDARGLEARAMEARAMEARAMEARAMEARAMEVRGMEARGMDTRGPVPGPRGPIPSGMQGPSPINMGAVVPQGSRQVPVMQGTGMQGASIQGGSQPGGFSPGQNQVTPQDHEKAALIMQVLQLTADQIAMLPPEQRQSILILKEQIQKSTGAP
Chain of UniProt Q6P5X5 (Q6P5X5 whole entry, looked up): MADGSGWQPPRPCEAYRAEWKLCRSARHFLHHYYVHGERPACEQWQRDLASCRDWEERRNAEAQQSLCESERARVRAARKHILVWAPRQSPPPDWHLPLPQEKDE

Target	log2 fold change (IRAK-1-4 Inhibitor I)	log2 fold change (ibrutinib)	log2 fold change [1]	log2 fold change (ralimetinib)	log2 fold change [2]	log2 fold change [3]	log2 fold change [4]	log2 fold change (pinometostat)	log2 fold change [5]	log2 fold change [6]
CCDC59 (UniProt Q9P031)	-0.083	-0.051	0.224	0.28	-0.073	0.093	0.197	0.233	0.036	-0.468
COMT (UniProt P21964)	0.01	-0.032	-0.065	-0.043	-0.007	0.006	-0.039	-0.024	-0.068	0.053
CSE1L (UniProt P55060)	0.001	-0.028	0.033	-0.011	-0.144	-0.145	-0.029	-0.027	-0.008	-0.02
C22orf39 (UniProt Q6P5X5)	0.12	0.033	-0.069	-0.104	0.018	-0.587 (active)	0.126	0.035	0.014	0.213
CELF2 isoform 3 (UniProt O95319)	0.009	-0.022	0.009	0.055	-0.003	-0.015	0.249	-0.047	-0.027	0.418 (active)
CD63 (UniProt P08962)	0.022	0.036	0.032	0.047	0.006	0.081	0.056	0.007	0.017	0.003
CHEK1 (UniProt O14757)	-0.018	-0.014	0	-0.076	-0.055	0.003	0.056	0.018	0.017	-0.029
CHKA (UniProt P35790)	-0.034	0	0.085	0.006	0.057	0.113	0.019	0.088	-0.061	0.079
CA8 (UniProt P35219)	0.027	0.004	-0.091	0.033	-0.036	-0.056	0.011	-0.008	-0.021	-0.046
CSTF3 (UniProt Q12996)	0.087	0	0.019	-0.052	-0.026	0.132	-0.012	0.021	-0.018	0.262 (active)
CSNK1D (UniProt P48730)	-0.041	0.002	0.768 (active)	0.216	-0.001	-0.138	0.077	0.13	0.019	0.063
CDC26 (UniProt Q8NHZ8)	-0.014	-0.003	0.099	0.188	0.007	-0.01	-0.04	-0.128	0.005	0.049
COCH (UniProt O43405)	0.001	0.058	0.045	0.041	0.331 (active)	0.021	-0.019	0.043	-0.072	-0.353
CDK12 (UniProt Q9NYV4)	-0.179	0.008	-0.566	0.138	0.067	-0.211	0.006	0.399	0.041	-0.014
CSTF2 (UniProt P33240)	0.011	0.008	0.057	-0.006	0.025	0.093	-0.006	-0.008	0	0.169

Source: the supplement of paper PMC10849652
